These results are taken from ChEMBL document CHEMBL1961873, “Compounds: GSK PKIS; Assays: Nanosyn kinase panel” (2012).

The target of assay [1] is Tyrosine-protein kinase Fyn (Homo sapiens) (UniProt P06241). The note with it: at 1 µM.
The target in assay [2] is Tyrosine-protein kinase HCK (Homo sapiens) (UniProt P08631). The note with it: at 0.1 µM.
For assay [3] the target is unchanged. The note with it: at 1 µM.
In assay [4] the target is Insulin-like growth factor 1 receptor (Homo sapiens) (UniProt P08069). The note with it: at 0.1 µM.
Assay [5] has the same target. The note with it: at 1 µM.
Assay [6] has as its target Insulin receptor (Homo sapiens) (UniProt P06213). The note with it: at 0.1 µM.
For assay [7] the target is unchanged. The note with it: at 1 µM.
The target of assay [8] is Insulin receptor-related protein (Homo sapiens) (UniProt P14616). The note with it: at 0.1 µM.
Chain of Insulin receptor-related protein (Homo sapiens) (P14616 27-742 limits assumed): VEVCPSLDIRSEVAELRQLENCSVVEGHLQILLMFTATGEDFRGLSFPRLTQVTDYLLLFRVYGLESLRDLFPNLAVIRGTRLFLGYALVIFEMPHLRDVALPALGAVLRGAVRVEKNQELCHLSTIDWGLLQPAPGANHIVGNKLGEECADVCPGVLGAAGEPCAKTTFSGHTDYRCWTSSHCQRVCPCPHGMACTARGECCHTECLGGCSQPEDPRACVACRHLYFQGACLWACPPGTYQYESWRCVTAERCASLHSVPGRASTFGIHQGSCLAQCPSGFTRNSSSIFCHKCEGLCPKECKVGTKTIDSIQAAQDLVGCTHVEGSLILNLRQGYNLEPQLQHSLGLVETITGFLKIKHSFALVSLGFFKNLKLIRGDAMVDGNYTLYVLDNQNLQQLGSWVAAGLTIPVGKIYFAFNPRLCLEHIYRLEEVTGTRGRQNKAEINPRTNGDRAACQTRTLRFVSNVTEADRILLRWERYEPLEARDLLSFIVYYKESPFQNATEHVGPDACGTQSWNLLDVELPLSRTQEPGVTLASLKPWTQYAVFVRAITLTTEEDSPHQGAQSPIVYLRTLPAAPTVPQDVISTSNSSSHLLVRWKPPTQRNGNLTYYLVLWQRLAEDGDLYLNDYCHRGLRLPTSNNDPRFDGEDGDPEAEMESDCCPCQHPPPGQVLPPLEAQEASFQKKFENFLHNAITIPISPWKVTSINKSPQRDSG
Chain of Insulin receptor-related protein (Homo sapiens) (P14616 747-1297 limits assumed): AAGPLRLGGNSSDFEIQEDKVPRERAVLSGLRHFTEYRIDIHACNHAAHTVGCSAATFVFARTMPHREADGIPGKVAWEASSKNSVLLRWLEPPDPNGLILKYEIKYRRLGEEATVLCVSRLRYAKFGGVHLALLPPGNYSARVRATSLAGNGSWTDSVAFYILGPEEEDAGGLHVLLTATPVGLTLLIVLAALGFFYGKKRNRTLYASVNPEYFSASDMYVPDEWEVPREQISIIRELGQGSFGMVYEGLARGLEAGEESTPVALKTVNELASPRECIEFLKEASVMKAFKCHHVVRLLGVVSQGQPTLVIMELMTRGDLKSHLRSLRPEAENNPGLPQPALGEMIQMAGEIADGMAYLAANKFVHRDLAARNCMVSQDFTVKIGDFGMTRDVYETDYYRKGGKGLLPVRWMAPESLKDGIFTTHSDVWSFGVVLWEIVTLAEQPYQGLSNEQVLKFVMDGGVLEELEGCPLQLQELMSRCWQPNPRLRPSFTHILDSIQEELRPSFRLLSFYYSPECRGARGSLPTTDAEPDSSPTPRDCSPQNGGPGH
Assay [9] shares this target. The note with it: at 1 µM.
Assay [10] has as its target T1, Tyrosine-protein kinase ITK/TSK (Homo sapiens) (UniProt Q08881).
T1 sequence (whole entry): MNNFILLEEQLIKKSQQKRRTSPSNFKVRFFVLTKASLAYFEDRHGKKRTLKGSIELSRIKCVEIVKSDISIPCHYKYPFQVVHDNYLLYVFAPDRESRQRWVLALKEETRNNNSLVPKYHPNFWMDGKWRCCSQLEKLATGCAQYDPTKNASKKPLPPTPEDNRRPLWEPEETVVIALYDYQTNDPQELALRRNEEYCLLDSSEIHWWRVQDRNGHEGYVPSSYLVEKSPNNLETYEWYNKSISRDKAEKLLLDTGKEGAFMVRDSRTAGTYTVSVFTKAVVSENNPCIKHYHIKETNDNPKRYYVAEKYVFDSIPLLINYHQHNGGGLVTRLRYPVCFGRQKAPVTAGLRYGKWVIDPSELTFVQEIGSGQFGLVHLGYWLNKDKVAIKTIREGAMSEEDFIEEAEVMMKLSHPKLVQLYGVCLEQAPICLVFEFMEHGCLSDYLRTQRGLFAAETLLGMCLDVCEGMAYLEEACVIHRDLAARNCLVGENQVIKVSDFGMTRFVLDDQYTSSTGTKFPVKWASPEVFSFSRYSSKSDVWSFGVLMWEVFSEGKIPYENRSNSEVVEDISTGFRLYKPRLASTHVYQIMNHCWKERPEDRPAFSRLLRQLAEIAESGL
The note with it: at 0.1 µM.

The target in assay [11] is T1, Tyrosine-protein kinase ITK/TSK (Homo sapiens). The note with it: at 1 µM.
The target of assay [12] is Tyrosine-protein kinase JAK1 (Homo sapiens) (UniProt P23458). The note with it: at 0.1 µM.
Assay [13] shares this target. The note with it: at 1 µM.
In assay [14] the target is Tyrosine-protein kinase JAK2 (Homo sapiens) (UniProt O60674). The note with it: at 0.1 µM.
Chain of Tyrosine-protein kinase JAK2 (Homo sapiens) (O60674 whole entry): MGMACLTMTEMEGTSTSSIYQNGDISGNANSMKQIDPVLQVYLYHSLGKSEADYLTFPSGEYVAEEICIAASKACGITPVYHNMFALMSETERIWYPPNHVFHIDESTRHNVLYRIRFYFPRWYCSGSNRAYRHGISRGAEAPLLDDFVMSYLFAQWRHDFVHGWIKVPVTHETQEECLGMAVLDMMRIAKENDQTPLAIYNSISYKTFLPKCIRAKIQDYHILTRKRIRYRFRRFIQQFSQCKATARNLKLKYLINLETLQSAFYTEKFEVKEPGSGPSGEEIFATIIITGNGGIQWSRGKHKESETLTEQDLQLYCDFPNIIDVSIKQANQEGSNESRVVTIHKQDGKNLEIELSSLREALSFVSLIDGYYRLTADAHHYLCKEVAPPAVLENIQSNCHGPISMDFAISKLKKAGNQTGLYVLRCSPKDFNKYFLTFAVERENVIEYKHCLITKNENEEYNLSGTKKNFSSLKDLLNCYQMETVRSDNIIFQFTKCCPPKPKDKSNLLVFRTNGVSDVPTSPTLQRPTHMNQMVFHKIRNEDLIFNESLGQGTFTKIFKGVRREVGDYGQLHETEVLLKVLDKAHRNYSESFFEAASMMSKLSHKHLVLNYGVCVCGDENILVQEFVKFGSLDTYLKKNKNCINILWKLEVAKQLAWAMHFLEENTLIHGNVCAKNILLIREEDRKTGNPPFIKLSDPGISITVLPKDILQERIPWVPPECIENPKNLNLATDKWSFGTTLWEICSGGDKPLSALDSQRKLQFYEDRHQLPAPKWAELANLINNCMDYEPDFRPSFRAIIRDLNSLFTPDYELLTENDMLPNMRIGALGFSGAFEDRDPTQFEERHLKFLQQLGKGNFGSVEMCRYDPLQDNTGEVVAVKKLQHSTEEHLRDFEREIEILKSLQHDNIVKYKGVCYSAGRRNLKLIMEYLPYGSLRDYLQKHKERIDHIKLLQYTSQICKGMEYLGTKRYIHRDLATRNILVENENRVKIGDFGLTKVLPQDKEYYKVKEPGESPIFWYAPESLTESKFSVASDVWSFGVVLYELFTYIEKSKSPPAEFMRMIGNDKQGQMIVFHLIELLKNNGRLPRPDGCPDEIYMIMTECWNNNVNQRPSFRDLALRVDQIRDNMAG
The target is the same in assay [15]. The note with it: at 1 µM.
The target of assay [16] is T2, Tyrosine-protein kinase JAK3 (Homo sapiens) (UniProt P52333).
T2 sequence (whole entry): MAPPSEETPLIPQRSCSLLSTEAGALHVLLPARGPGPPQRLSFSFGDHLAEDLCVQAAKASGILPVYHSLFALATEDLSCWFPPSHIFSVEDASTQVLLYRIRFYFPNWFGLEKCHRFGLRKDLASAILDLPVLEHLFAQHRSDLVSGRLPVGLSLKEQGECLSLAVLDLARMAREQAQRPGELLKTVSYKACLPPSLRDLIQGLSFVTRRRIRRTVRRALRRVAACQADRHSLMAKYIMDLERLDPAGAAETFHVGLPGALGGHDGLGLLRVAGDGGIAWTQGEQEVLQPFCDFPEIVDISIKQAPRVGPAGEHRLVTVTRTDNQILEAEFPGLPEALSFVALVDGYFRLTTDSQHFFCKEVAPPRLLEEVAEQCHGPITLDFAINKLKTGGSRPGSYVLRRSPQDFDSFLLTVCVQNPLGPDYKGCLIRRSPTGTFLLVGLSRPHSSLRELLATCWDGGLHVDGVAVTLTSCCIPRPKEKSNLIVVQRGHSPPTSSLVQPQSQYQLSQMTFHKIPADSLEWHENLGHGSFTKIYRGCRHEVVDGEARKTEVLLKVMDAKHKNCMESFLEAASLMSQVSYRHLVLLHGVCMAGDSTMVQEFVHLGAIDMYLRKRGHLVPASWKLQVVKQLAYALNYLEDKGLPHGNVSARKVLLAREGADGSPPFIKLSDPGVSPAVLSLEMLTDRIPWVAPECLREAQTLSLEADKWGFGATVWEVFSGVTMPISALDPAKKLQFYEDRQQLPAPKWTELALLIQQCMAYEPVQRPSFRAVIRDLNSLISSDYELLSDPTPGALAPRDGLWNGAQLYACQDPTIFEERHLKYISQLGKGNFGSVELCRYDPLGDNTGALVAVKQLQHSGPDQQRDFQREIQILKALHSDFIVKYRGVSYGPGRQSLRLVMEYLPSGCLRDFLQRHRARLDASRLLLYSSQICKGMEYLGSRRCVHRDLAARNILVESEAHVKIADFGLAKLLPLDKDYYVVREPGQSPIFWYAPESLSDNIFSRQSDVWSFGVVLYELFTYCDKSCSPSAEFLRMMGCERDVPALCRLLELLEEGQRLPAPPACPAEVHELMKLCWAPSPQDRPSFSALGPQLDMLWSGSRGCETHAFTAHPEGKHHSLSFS
The note with it: at 0.1 µM.

For assay [17], the target named is T2, Tyrosine-protein kinase JAK3 (Homo sapiens). The note with it: at 1 µM.
The target of assay [18] is Vascular endothelial growth factor receptor 2 (Homo sapiens) (UniProt P35968). The note with it: at 0.1 µM.
Chain of Vascular endothelial growth factor receptor 2 (Homo sapiens) (P35968 whole entry): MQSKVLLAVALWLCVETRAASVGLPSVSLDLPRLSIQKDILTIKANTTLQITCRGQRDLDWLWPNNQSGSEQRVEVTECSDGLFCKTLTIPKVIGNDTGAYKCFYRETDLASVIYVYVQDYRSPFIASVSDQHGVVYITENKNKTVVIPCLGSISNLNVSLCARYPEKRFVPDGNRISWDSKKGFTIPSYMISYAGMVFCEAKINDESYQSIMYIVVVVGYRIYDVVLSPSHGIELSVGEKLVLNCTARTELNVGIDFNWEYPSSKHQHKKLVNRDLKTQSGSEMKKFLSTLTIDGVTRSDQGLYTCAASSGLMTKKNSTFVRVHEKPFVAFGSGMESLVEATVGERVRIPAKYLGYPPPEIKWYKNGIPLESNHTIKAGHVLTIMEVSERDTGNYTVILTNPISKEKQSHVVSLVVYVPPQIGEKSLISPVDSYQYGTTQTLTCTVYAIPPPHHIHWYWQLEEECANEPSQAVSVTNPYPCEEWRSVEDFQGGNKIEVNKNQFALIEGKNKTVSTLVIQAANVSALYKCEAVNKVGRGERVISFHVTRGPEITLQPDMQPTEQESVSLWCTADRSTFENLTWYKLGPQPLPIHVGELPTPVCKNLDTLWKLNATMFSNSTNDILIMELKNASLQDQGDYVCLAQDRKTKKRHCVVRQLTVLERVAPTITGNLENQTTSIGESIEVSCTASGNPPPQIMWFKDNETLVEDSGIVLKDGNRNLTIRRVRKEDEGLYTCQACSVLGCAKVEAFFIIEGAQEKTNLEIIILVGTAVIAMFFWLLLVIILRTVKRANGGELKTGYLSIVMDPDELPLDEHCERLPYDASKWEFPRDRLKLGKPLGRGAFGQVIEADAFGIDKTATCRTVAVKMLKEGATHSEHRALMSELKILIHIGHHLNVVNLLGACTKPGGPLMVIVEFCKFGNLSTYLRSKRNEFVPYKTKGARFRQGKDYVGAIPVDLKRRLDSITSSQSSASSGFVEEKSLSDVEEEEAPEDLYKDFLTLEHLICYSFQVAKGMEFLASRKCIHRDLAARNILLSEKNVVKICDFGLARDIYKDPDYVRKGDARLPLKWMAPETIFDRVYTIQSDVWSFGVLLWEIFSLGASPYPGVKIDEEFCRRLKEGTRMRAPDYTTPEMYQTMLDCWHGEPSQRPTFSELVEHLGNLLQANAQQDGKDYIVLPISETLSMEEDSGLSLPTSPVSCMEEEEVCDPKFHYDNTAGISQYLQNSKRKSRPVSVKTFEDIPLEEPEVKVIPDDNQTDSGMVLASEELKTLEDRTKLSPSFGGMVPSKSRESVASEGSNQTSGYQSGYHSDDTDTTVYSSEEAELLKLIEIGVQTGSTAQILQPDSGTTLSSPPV
Assay [19] has the same target. The note with it: at 1 µM.
Assay [20] has as its target Mast/stem cell growth factor receptor Kit (Homo sapiens) (UniProt P10721). The note with it: at 0.1 µM.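 Also: values are mean inhibition of KIT, from the GSK PKIS dataset.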

Chain of Tyrosine-protein kinase HCK (Homo sapiens) (P08631 2-526 limits assumed): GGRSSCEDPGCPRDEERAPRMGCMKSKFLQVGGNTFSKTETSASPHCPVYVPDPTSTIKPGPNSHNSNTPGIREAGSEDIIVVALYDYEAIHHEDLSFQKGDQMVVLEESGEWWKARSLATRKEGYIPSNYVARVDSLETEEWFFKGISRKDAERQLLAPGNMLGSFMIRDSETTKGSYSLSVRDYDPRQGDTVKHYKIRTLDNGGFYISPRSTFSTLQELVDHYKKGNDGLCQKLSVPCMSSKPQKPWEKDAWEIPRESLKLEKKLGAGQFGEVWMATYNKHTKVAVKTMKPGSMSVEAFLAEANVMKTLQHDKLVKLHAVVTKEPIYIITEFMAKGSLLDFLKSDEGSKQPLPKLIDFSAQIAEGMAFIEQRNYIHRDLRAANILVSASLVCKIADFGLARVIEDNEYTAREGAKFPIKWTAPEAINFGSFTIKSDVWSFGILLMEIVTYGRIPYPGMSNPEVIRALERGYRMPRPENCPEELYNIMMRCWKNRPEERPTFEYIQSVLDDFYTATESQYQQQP
Chain of Tyrosine-protein kinase Fyn (Homo sapiens) (P06241 2-537 limits assumed): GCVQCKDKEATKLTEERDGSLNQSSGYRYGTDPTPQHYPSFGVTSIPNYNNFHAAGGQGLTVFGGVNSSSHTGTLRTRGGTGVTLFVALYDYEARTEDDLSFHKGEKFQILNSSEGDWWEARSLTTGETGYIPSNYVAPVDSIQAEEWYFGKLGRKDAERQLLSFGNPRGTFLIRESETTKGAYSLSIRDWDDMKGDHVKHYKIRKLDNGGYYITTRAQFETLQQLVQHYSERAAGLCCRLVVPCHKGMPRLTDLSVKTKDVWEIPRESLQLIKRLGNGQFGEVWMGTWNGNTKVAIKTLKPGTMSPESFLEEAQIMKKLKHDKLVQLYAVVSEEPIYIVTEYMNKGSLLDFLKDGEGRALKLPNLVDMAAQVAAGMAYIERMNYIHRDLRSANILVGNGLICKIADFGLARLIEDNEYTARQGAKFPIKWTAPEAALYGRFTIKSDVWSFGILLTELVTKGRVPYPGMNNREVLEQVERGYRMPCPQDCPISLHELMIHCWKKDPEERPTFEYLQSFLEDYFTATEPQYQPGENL

As a reminder, the inhibition is the change of the read-out against control, counted positive when it falls. Regarding `COc1ccccc1Nc1ncc(-c2ccccc2)o1`, the inhibition in assay [1] is 8.38%; in [2] it was 9.81%; in assay [3], 13.3%; in assay [4], -0.7%; in assay [5] it was 1.64%; in assay [6] it was 1.17%. The inhibition was determined as 3.48% in assay [7]; 3.09% in [8]; 3.73% in assay [9]; 0.73% in assay [10]; 3.07% in assay [11]; 4.14% in assay [12]. Besides, the inhibition in assay [13] was 5.2%; in assay [14], 0.56%; in assay [15] it was -0.51%; in assay [16] it was -3.6%; in assay [17] it was -1.96%; in assay [18] it was 10.6%. Further, the inhibition amounted to 19.2% in assay [19] and 78.2% in assay [20].

For the compound `NCc1ccc(-c2nc(-c3ccc(Cl)c(O)c3)c(-c3ccncc3)[nH]2)cc1`, the inhibition in assay [1] was 31.8%; in assay [2], 12.9%; in [3], 55.1%; in [4], -0.62%; in [5] it was -0.25%; in assay [6] it was 0.74%. The inhibition was 2.07% in assay [7]; -0.06% in assay [8]; -1.54% in assay [9]; 0.2% in assay [10]; 1.29% in [11]; -0.11% in [12]. Also, the inhibition in [13] was determined as 2.34%; in [14] it was 0.65%; in [15], 0.75%; in assay [16], 1.4%; in assay [17], 1.41%; in assay [18] it was 69.2%. The inhibition in assay [19] turned out to be 74.8%; in assay [20], 0.79%.

`CS(=O)(=O)CCNCc1nc(-c2ccc3ncnc(Nc4ccc(F)c(Cl)c4)c3c2)cs1`: the inhibition in assay [1] is 3.55%; in assay [2] it was 4.76%; in [3] it was 13.4%; in assay [4], 3.27%; in [5], 3.4%; in assay [6], -0.96%. In addition, the inhibition in [7] was -3.83%; in [8] it was 2.7%; in [9] it was 1.63%; in [10], 1.06%; in [11] it was 0.89%; in [12], 2.86%. Also, the inhibition in assay [13] was 4.25%; in assay [14] it was 0.34%; in assay [15], 4.99%; in [16] it was -0.02%; in assay [17], 3.43%; in assay [18], 9.85%. For the same compound, the inhibition in [19] amounted to 18.5%; in [20], 3.87%.

In the case of `CCn1c(-c2nonc2N)nc2cnc(Oc3cccc(NC(=O)c4ccc(OCCN5CCOCC5)cc4)c3)cc21`, the inhibition in [1] is 5.35%; in assay [2], 6.47%; in assay [3], 4.67%; in assay [4], -0.59%; in assay [5], 1.49%; in assay [6], 5.62%. Further, the inhibition in assay [7] stood at 7.3%; in assay [8], 1.29%; in assay [9], 0.16%; in assay [10] it was 0.81%; in [11] it was 0.94%; in assay [12], 4.42%. The inhibition in assay [13] is 12.1%; in [14] it was 5.74%; in assay [15], 1.29%; in assay [16] it was 0.31%; in assay [17] it was -0.45%; in assay [18], 5.67%. For the same compound, the inhibition in [19] amounted to 7.83%; in [20], 5.45%.

On to `Cc1ccc(NC(=O)c2ccnc(N3CCCC3)c2)cc1-c1ccc(C(=O)NCC2CC2)cc1`, for which the inhibition was -1.49% in assay [1]; 4.55% in assay [2]; 10.7% in [3]; -4.41% in [4]; -3.36% in [5]; 6.4% in [6]. Further, the inhibition was 11.3% in assay [7]; 2.43% in assay [8]; 2.2% in assay [9]; -1.68% in assay [10]; -1.06% in assay [11]; 4.61% in assay [12]. Further, the inhibition in assay [13] is 5.32%; in assay [14], 1.37%; in assay [15], 2.33%; in [16], -2.85%; in [17] it was 2.32%; in [18] it was 9.55%. The results for the inhibition in assay [19] and in assay [20] were 10.2% and 5.54%, respectively.

Take `O=C1NC(=O)C(c2ccccc2Cl)=C1Nc1cccc(O)c1`: the inhibition in assay [1] came to 2.43%; in [2], 3.62%; in assay [3], 5.29%; in [4], 3.77%; in assay [5], 2.85%; in assay [6], 0.88%. In addition, the inhibition in assay [7] stood at 4.12%; in assay [8], 7.16%; in assay [9], 2.14%; in [10] it was 1.12%; in [11], 2.08%; in assay [12] it was 3.43%. In addition, the inhibition was 0.51% in [13]; 2.97% in assay [14]; 4.56% in assay [15]; 0.39% in [16]; 21.8% in assay [17]; 4.45% in [18]. In addition, the inhibition came out at 6.91% in assay [19] and 0.48% in assay [20].

As for `CS(=O)(=O)CCNCc1ccc(-c2ccc3ncnc(Nc4ccc(OCc5cccc(F)c5)c(C(F)(F)F)c4)c3c2)o1`, the inhibition in assay [1] came to 2.37%; in [2] it was 5.21%; in assay [3], 4.98%; in assay [4], 0.07%; in [5], 1.69%; in [6], 5.7%. In addition, the inhibition in [7] came to 6.44%; in assay [8], 3.1%; in [9], 2.55%; in assay [10], 1.12%; in assay [11], 0.72%; in [12], 3.98%. Besides, the inhibition was 13.3% in [13]; 0.47% in [14]; 1.17% in [15]; -0.58% in assay [16]; -0.15% in [17]; 3.99% in [18]. Moreover, the values for the inhibition in assay [19] and in [20] were 3.93% and 3.96%, respectively.
